# Data: PubChem BioAssay (NCATS)
# Results filed as inconclusive are left out. The source made the active and inactive calls. The call rests on the fitted dose curve; in most records, active means well fitted cell-killing curve with a large enough effect; inconclusive means small, poorly fitted or top-dose-only effect; inactive means flat fitted curve, though single readings scatter.
# Test: Quantitative highthroughput screen to assess conditional lethalithy of NOMO1 cells grown in RPMI1640 with dialyzed fetal bovine serum (RPMI+ds) (AID 1963877); further: nearly all actives have a fitted effect of over 30% in size
# Details: NOMO1 in RPMI+dialyzed FBS viability, ATP luminescence, 48 h; series mostly up to 45.8 µM; viability: at the top concentration
# From the text: Assay Provider: Jason Cantor Ph.D.
# Department of Biochemistry
# University of Wisconsin-Madison, Madison, WI, USA
# Chemical screening studies have identified drug sensitivities across hundreds of cancer cell lines but most putative therapeutics fail to translate. Discovery and development of drug candidates in models that more accurately reflect nutrient levels in human blood is a major challenge. Here we performed high-throughput screens in conventional versus Human Plasma-Like Medium (HPLM) to identify compounds that were "missed" when screening using the artificial culture condition. Sets of conditional anticancer compounds spanned phases of clinical development and included non-oncology drugs were assessed. […] We also traced conditional phenotypes for several chemotherapeutics to availability of HPLM-specific metabolites and confirmed others for compounds whose reported targets are encoded by nonessential genes. Our findings establish generalizable strategies for exploiting conditional lethality in HPLM to reveal therapeutic candidates and mechanisms of action in cancer cells.
# Described herein are the results of each viability screens against three cell lines: NOMO1 (an acute myeloid leukemia cell line); P12-Ichikawa (a T-cell acute lymphoblastic leukemia); and SEM (a B-cell ALL). Each assay was screened using 3 different cell culture media: homemade human plasma-Like medium with 10% dialyzed fetal bovine serum (HPLM+ds); RPMI1640 with 10% untreated FBS and 5mM glucose (RPMI+s); and RPMI1640 with 10% dialyzed fetal bovine serum and 5 mM glucose (RPMI+ds).
# PROTOCOL TABLE (as described by Inglese J, Shamu CE and Guy RK. 2007)
# SEQUENCE No. (e.g., 1, 2, 3, etc.); […] (e.g., Cells, Incubation, Reagent, etc.); VALUE and DESCRIPTION.
# 1; Cells; 5 uL; white, solid bottom 1536-well Greiner assay plate.
# 2; Compounds; 23 nL; Kalypsis pin tool (Wako USA) equipped with a 1536-well pin head to transfer to the assay plates.
# 3; Incubation; 48 hours; 37C incubation.
# 4; Reagent; 3 uL; CellTiter Glo (Promega).
# 5; Incubation; 5 min, room temperature
# 6; Detection; Luminescence, Viewlux PerkinElmer.
# NOTES (numbers refer to Sequence numbers above)
# 1. Briefly, 5 ul of cell reagent was dispensed using a Multidrop Combi Dispenser. The NOMO1 and SEM cells were plated at 500 cells/well and the P12-Ichikawa line at 1000 cells/well.
# 2. After seeding the cells, 23 nL of MIPE 4.1 library compounds (in DMSO) were added to each plate using a Kalypsys 1536 Pintool dispenser. Bortezomib at final concentration of […] and DMSO were added to each plate as positive and negative controls respectively. For each screen, MIPE 4.1 compounds were added over an eleven-point concentration range […] in 3-fold dilutions.
# 3. Each plate was covered with a stainless steel gasketed lid to prevent evaporation and incubated for 48 hour at 37C, 95% relative humidity, and 5% CO2.
# 4-5. Three microliter CellTilter-GloTM luminescent substrate mix (Promega) reagent was added to the assay plate and incubated at room temperature for 5 min.
# 6. The luminescence signal was measured using a ViewLux (PerkinElmer) multiplate reader with a 2 second exposure time per plate. Data for each compound were normalized as percent viability such that measurements for DMSO and the empty well controls in each plate were defined as 100% and 0%, respectively.
# Potency means the concentration at half of the fitted maximal effect.
SMILES,viability,Potency
CCOC(=O)C1=C(O)C(=O)N(Cc2ccccc2)C1,96.5% (inactive),–
CCOc1cc2ncc(C#N)c(Nc3ccc(F)c(Cl)c3)c2cc1NC(=O)C=CCN(C)C,–,7.43 µM (active)
Cc1cnc(C(=O)O)c[n+]1[O-],108% (inactive),–
COc1ccc(-c2coc3cc(O)ccc3c2=O)cc1,92.4% (inactive),–
COc1cc(Nc2ncc(F)c(Nc3ccc4c(n3)NC(=O)C(C)(C)O4)n2)cc(OC)c1OC,–,9.35 µM (active)
C[C@@H]1CCN(C(=O)CC#N)C[C@H]1N(C)c1ncnc2[nH]ccc12,99.8% (inactive),–
CC1=C(C(=O)O)N2C(=O)[C@@H](NC(=O)C(N)c3ccccc3)[C@H]2SC1 (stereo not given in full),93.6% (inactive),–
COCCNCCCn1c(C(=O)CF)c(-c2ccc(C)cc2)c2c(N)ncnc21,114% (inactive),–
CCCCOc1c(C(=O)c2c(F)cc(C)cc2F)cnc2n[nH]cc12,96.1% (inactive),–
CN[C@H](CC(C)C)C(=O)N[C@H]1C(=O)N[C@@H](CC(N)=O)C(=O)N[C@@H]2C(=O)N[C@H]3C(=O)N[C@H](C(=O)N[C@H](C(=O)O)c4cc(O)cc(O)c4-c4cc3ccc4O)[C@H](O)c3ccc(c(Cl)c3)Oc3cc2cc(c3O[C@@H]2O[C@H](CO)[C@@H](O)[C@H](O)[C@@H]2O[C@H]2C[C@](C)(N)[C@H](O)[C@H](C)O2)Oc2ccc(cc2Cl)[C@H]1O,92% (inactive),–
C[C@H](c1ccc(F)cc1CCCC(=O)O)N(c1cc(F)ccc1F)S(=O)(=O)c1ccc(Cl)cc1,92% (inactive),–
CC1CC2C3CCC4=CC(=O)C=C[C@]4(C)[C@@]3(F)[C@@H](O)C[C@]2(C)[C@@]1(O)C(=O)CO (stereo not given in full),101% (inactive),–
N=C(N=C(N)N)N1CCOCC1,103% (inactive),–
Oc1cccc(-c2nc(N3CCOCC3)c3oc4ncccc4c3n2)c1,99.9% [at 92.2 µM] (inactive),–
CCCCc1nc2cc(C=CC(=O)NO)ccc2n1CCN(CC)CC,–,6.62 µM (active)
Cc1ccc(CN2CCNCC2)cc1NC(=O)CNc1ccc(F)c(F)c1,110% (inactive),–
Fc1ccc(Cl)cc1-c1nc(Nc2ccncc2)c2nccnc2n1,96.4% (inactive),–
COc1ccc(C[C@@H](C)[C@@H](C)Cc2ccc(OC)c(OC)c2)cc1OC,–,2.64 µM (active)
c1ccc([C@H]2CN3CCSC3=N2)cc1,97.7% (inactive),–
Cc1ccnc(NS(=O)(=O)c2ccc(NC(=O)Nc3ccc(S(=O)(=O)Nc4nccc(C)n4)cc3)cc2)n1,–,0.469 µM (active)

SMILES,viability,Potency
Cc1c(Cn2c(C)nc3c(C(=O)O)cc(N4CCOCC4)cc32)cccc1C(F)(F)F,85% (inactive),–
Cn1cc(-c2ccc3ncc(Cc4ccc5ncccc5c4)n3n2)cn1,93.7% (inactive),–
COc1ccc2c(c1)c(CC(=O)OCC(=O)O)c(C)n2C(=O)c1ccc(Cl)cc1,93.3% (inactive),–
O=C(O)c1ccc(Nc2ncc3c(n2)-c2ccc(Cl)cc2C(c2c(F)cccc2F)=NC3)cc1,–,0.662 µM (active)
CN(C)CCOc1ccc(-c2nc(-c3ccc4c(c3)CCC4=NO)c(-c3ccncc3)[nH]2)cc1,–,18.7 µM (active)
CC1(C)O[C@@H]2C[C@@H]3[C@H]4C[C@@H](F)C5=CC(=O)C=C[C@]5(C)[C@@]4(F)[C@@H](O)C[C@]3(C)[C@]2(C(=O)CO)O1,91.6% (inactive),–
CC#CCn1c(N2CCC[C@@H](N)C2)nc2c1c(=O)n(Cc1nc(C)c3ccccc3n1)c(=O)n2C,100% (inactive),–
CCNC(=O)Nc1ccc(Oc2ncnc(N)c2C=NOC)cc1Cl,111% (inactive),–
CCC[C@@H]1C[C@@H](C(=O)N[C@@H]([C@H]2O[C@H](SC)[C@H](O)[C@@H](O)[C@H]2O)[C@@H](C)O)N(C)C1,97.2% (inactive),–
O=C(Nc1ncc(SCCN2CCCC2)s1)[C@]1(c2ccc(S(=O)(=O)C3CC3)cc2)C[C@@H]1C1CCCCC1,–,23.5 µM (active)
COc1ccc(-c2ccc3c(N4CCOCC4)nc(N4C[C@@H](C)O[C@@H](C)C4)nc3n2)cc1CO,–,4.69 µM (active)
Nc1nc(=O)n([C@H]2C[C@H](O)[C@@H](CO)O2)cc1F,–,0.0209 µM (active)
Cc1cn2cc(C(=O)N(C)CCO)cc(N[C@@H]3CCOc4cccc(C)c43)c2n1,106% (inactive),–
CN1[C@@H]2CCC[C@@H]1CC(NC(=O)c1nn(C)c3ccccc13)C2 (stereo not given in full),99.5% (inactive),–
CNC(=O)c1ccc(N2C(=S)N(c3ccc(C#N)c(C(F)(F)F)c3)C(=O)C2(C)C)cc1F,93.9% (inactive),–
CCOc1cc(N)c(Cl)cc1C(=O)NCC1CN(Cc2ccc(F)cc2)CCO1 (stereo not given),95.4% (inactive),–
O=C(Nc1cc(C(F)(F)F)cc(C(F)(F)F)c1)c1cc(Cl)ccc1O,–,2.96 µM (active)
Nc1ncnc2nc(-c3ccc(N4CCOCC4)nc3)cc(-c3cccc(Br)c3)c12,114% (inactive),–
C=CC(=O)Nc1cc2c(Nc3ccc(F)c(Cl)c3)ncnc2cc1OCCCN1CCOCC1,–,2.96 µM (active)
CNC(=O)c1ccc2cc(C3(O)CCn4cncc43)ccc2c1 (stereo not given),96.6% (inactive),–
